Source: PubChem BioAssay (NCI)
Compounds without any hit were thinned out: in the full panel of roughly 83,000, 20% have a hit.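 Treatment: one concentration, 48 hours, 96-well format. Scoring: percent growth, with anything below 10 considered active.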 Unmarked numbers belong to inactive results. Active and inactive are the calls of the source.

Key:
Experiment in all cases: NCI-60 one-dose screen, 48 h (100 = growth as untreated, 0 = no growth, -100 = all killed)
Details in all cases: 10 µM unless noted
[1] = test system: NCI-H23 lung
[2] = test system: NCI-H226 lung
[3] = test system: NCI-H322M lung
[4] = test system: HOP-62 NSCLC
[5] = test system: NCI-H460 lung
[6] = test system: HOP-92 NSCLC
[7] = test system: NCI-H522 lung
[8] = test system: A549/ATCC NSCLC
[9] = test system: 786-0 renal
[10] = test system: COLO 205 colon
[11] = test system: DU-145 prostate
[12] = test system: K-562 leukemia
[13] = test system: MALME-3M melanoma
[14] = test system: MDA-MB-231 breast
[15] = test system: RXF 393 renal
[16] = test system: SF-268 CNS
[17] = test system: SF-295 CNS
[18] = test system: SF-539 CNS
[19] = test system: UACC-257 melanoma
[20] = test system: M14 melanoma

| Compound | growth [1] | growth [2] | growth [3] | growth [4] | growth [5] | growth [6] | growth [7] | growth [8] | growth [9] | growth [10] | growth [11] | growth [12] | growth [13] | growth [14] | growth [15] | growth [16] | growth [17] | growth [18] | growth [19] | growth [20] |
| --- | --- | --- | --- | --- | --- | --- | --- | --- | --- | --- | --- | --- | --- | --- | --- | --- | --- | --- | --- | --- |
| CN(C)c1ccc(Nc2cc(-c3cccc(OC(F)(F)F)c3)nc3ccc(N4CCCC4)cc23)cc1 | 27.2% | 103% | 46.3% | 61.3% | -70.9% (active) | 85.3% | 87.7% | -32.8% (active) | 2.11% (active) | 70.6% | 50.3% | -20.9% (active) | -90.4% (active) | 12.3% | 88.8% | -13.4% (active) | 108% | 91.6% | 14.1% | -76.3% (active) |
| Cc1ccc(C2=Nc3c(N)ncnc3NC(c3ccc4c(c3)OCO4)C2)cc1 (stereo not given) | 74.3% | 85.1% | 102% | 64.5% | 42.4% | 8.52% (active) | 47.2% | 56.4% | 80.8% | 37.3% | 98% | 14.8% | 51.8% | 61.3% | 59.4% | 72.9% | 40.8% | 67.7% | 96.2% | 39% |
| COc1ccc2[nH]cc(-c3nc(-c4cn(C)c5c(Cl)nccc45)cs3)c2c1 | 58.3% | 40.8% | 75.5% | 56.6% | 6.1% (active) | 78.8% | 13.9% | 33.8% | 16.2% | 32.9% | 40.7% | 17.9% | 72.1% | 48.2% | 32.5% | 73% | 37.9% | 23.3% | -33% (active) | 14% |
| O=C(Nc1nc2ccc(F)cc2s1)c1cccnc1Nc1ccc(Cl)cc1 | 9.97% (active) | 44.1% | 30.9% | 75.6% | 9.26% (active) | 0.414% (active) | 21.1% | 31% | 56.2% | 49.8% | 44.3% | 5.7% (active) | 3.74% (active) | 50.7% | 59.8% | 37.2% | 17.4% | 50.3% | 43% | 53.8% |
| OB(O)c1cccc(-c2nc3ccc4[nH]ncc4c3c3c2CCCC3)c1 | 73% | 81.6% | 45% | 42.3% | 32.6% | 47.6% | 62.9% | 41.8% | 41.4% | 41.7% | 50.3% | 52.6% | 120% | 26.1% | 13.6% | 37.9% | 71.6% | 20.9% | 103% | 64.8% |
| CCOc1nc(-c2ccccc2)cc2c(O)c(C(=O)NN)[nH]c(=O)c12 | 117% | 105% | 104% | 123% | 86.1% | 93.2% | 88.5% | 103% | 97.3% | 121% | 120% | 134% | 112% | 99.3% | 108% | 86.2% | 107% | 96.9% | 103% | 98.8% |
| COc1ccc(C(=O)C2C(c3ccc(OC)cc3)CN(C)C23C(=O)Nc2ccccc23)cc1 (stereo not given) | 86.1% | 88% | 103% | 94.3% | 97.7% | 83% | 76.4% | 87.9% | 96% | 105% | 99% | 77.1% | 92.7% | 93.9% | 80.8% | 89.7% | 90.6% | 104% | 97.5% | 98.9% |
| CC(C)(C)[Si](C)(C)O[C@H]1C(=O)C=CN2CC=C[C@@H]12 | 93.3% [100 µM] | 94.4% [100 µM] | 104% [100 µM] | 111% [100 µM] | 103% [100 µM] | 93.9% [100 µM] | 91.7% [100 µM] | 110% [100 µM] | 105% [100 µM] | 122% [100 µM] | 108% [100 µM] | 105% [100 µM] | 106% [100 µM] | 105% [100 µM] | 109% [100 µM] | 101% [100 µM] | 94.1% [100 µM] | 99.4% [100 µM] | 93.6% [100 µM] | 108% [100 µM] |
